Results published in the supplement of paper PMC10849652.
About 7,900 targets were measured; listed, in parts, are those with a hit and a random draw of the rest. About 0.6% of all pairs of compound and target were hits. Unmarked numbers belong to inactive results.

Legend:
Assay in all cases: log2 fold change, soluble protein after heating vs DMSO (PISA); higher = thermal stabilisation; K562 cells, 10 uM, 30 min; active = over 0.2 and 3.5 SD of the protein, either way, in both replicates (recomputed)
[1] = compound: Cc1ccc(NC(=O)c2ccc(CN3CC[C@H](N(C)C)C3)c(C(F)(F)F)c2)cc1Nc1nccc(-c2cncnc2)n1 [bafetinib]
Procedure, shortened: (§1)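 Values are thermal stability changes relative to control samples and are taken from duplicates. They are stated as log2 fold changes. Before quantification by TMTpro 16plex LC-MS/MS with equalised channel sums, K562 cells at 2×10^6 cells/mL were treated with 10 μM compound for 30 min, heated in aliquots for 3 min across 48°C-58°C, pooled, extracted in PBS with 0.5% NP-40 at 4°C, and centrifuged at 21,000xg for 90 min to give the soluble supernatant.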

[2] = compound: Cc1cccc(CC(=O)N2CCc3c2ccc(-c2cn(C)c4ncnc(N)c24)c3F)n1
Procedure, shortened: as §1

[3] = compound: Cc1nc(Nc2ncc(C(=O)Nc3c(C)cccc3Cl)s2)cc(N2CCN(CCO)CC2)n1 [dasatinib]
Procedure, shortened: as §1

[4] = compound: Cn1cncc1[C@@](N)(c1ccc(Cl)cc1)c1ccc2c(c1)c(-c1cccc(Cl)c1)cc(=O)n2C [tipifarnib]
Procedure, shortened: as §1

[5] = compound: NC(=O)Nc1cc(-c2cccc(F)c2)sc1C(=O)N[C@H]1CCCNC1
Procedure, shortened: as §1

[6] = compound: NCC(=O)Nc1ccc(-n2nc(C(F)(F)F)cc2-c2ccc3c(ccc4ccccc43)c2)cc1
Procedure, shortened: as §1

[7] = compound: Nc1ccccc1NC(=O)c1ccc(CNC(=O)OCc2cccnc2)cc1 [entinostat]
Procedure, shortened: as §1

[8] = compound: O=C(CCCCCCC(=O)Nc1ccccc1)NO [vorinostat]
Procedure, shortened: as §1

[9] = compound: O=C(CCCCCCNC(=O)c1cnc(N(c2ccccc2)c2ccccc2Cl)nc1)NO [citarinostat]
Procedure, shortened: as §1

[10] = compound: O=C1NC(=O)C(c2cnc3ccccn23)=C1c1cn2c3c(cc(F)cc13)CN(C(=O)N1CCCCC1)CC2
Procedure, shortened: as §1

[11] = compound: c1cc(OCCN2CCCCC2)cc(-c2n[nH]c3ccc(-c4nnc[nH]4)cc23)c1
Procedure, shortened: as §1

[12] = compound: Cn1cc(-c2ccc3c(c2)CCN3C(=O)Cc2cccc(C(F)(F)F)c2)c2c(N)ncnc21
Procedure, shortened: as §1

[13] = compound: Cn1cc(-c2ccc3nnc(C(F)(F)c4ccc5ncccc5c4)n3n2)cn1
Procedure, shortened: as §1

[14] = compound: FC(F)(F)c1ccc(/C=C/c2nc(COc3ccc(CCCCn4ccnn4)cc3)co2)cc1 [mubritinib]
Procedure, shortened: as §1

[15] = compound: NC(=O)c1cnc(N[C@@H]2CCCC[C@@H]2N)nc1Nc1cccc(-n2nccn2)c1
Procedure, shortened: as §1

[16] = compound: NC1(c2ccc(-c3nc4ccn5c(=O)[nH]nc5c4cc3-c3ccccc3)cc2)CCC1
Procedure, shortened: as §1

[17] = compound: O=C(O)c1ccc2c(c1)nc(Nc1cccc(Cl)c1)c1ccncc12 [silmitasertib]
Procedure, shortened: as §1

[18] = compound: Cc1cn(-c2cc(NC(=O)c3ccc(C)c(Nc4nccc(-c5cccnc5)n4)c3)cc(C(F)(F)F)c2)cn1 [nilotinib]
Procedure, shortened: as §1

[19] = compound: Cc1nc(Nc2n[nH]c3c2CN(C(=O)N[C@H](CN(C)C)c2ccccc2)C3(C)C)c2sccc2n1
Procedure, shortened: as §1

[20] = compound: Cc1ncc(-c2ccnc(Nc3ccc(S(C)(=O)=O)cc3)n2)n1C(C)C
Procedure, shortened: as §1

UniProt Q6PID6, sequence (Q6PID6 whole entry, looked up): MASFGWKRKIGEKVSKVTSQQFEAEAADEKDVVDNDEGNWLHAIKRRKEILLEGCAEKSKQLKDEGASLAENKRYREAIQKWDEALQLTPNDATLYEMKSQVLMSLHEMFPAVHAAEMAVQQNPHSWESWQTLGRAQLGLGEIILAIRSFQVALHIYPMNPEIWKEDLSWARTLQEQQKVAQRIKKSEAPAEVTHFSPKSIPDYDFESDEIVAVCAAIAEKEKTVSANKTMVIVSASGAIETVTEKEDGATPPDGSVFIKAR
UniProt O60784, sequence (O60784 whole entry, looked up): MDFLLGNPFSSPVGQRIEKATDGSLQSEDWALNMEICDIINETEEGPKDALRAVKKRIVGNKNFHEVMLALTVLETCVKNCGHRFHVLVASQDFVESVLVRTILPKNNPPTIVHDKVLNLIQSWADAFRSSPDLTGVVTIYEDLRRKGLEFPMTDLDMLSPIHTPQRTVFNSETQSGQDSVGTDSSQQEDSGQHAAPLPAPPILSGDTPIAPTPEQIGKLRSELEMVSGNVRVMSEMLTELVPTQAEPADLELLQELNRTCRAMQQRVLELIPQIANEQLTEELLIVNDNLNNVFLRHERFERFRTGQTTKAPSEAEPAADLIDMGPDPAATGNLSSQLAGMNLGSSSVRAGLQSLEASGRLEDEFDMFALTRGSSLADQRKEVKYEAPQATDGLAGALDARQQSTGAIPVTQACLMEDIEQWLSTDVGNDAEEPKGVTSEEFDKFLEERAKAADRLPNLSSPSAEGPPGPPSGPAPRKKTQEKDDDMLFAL
UniProt P49815, sequence (P49815 whole entry, looked up): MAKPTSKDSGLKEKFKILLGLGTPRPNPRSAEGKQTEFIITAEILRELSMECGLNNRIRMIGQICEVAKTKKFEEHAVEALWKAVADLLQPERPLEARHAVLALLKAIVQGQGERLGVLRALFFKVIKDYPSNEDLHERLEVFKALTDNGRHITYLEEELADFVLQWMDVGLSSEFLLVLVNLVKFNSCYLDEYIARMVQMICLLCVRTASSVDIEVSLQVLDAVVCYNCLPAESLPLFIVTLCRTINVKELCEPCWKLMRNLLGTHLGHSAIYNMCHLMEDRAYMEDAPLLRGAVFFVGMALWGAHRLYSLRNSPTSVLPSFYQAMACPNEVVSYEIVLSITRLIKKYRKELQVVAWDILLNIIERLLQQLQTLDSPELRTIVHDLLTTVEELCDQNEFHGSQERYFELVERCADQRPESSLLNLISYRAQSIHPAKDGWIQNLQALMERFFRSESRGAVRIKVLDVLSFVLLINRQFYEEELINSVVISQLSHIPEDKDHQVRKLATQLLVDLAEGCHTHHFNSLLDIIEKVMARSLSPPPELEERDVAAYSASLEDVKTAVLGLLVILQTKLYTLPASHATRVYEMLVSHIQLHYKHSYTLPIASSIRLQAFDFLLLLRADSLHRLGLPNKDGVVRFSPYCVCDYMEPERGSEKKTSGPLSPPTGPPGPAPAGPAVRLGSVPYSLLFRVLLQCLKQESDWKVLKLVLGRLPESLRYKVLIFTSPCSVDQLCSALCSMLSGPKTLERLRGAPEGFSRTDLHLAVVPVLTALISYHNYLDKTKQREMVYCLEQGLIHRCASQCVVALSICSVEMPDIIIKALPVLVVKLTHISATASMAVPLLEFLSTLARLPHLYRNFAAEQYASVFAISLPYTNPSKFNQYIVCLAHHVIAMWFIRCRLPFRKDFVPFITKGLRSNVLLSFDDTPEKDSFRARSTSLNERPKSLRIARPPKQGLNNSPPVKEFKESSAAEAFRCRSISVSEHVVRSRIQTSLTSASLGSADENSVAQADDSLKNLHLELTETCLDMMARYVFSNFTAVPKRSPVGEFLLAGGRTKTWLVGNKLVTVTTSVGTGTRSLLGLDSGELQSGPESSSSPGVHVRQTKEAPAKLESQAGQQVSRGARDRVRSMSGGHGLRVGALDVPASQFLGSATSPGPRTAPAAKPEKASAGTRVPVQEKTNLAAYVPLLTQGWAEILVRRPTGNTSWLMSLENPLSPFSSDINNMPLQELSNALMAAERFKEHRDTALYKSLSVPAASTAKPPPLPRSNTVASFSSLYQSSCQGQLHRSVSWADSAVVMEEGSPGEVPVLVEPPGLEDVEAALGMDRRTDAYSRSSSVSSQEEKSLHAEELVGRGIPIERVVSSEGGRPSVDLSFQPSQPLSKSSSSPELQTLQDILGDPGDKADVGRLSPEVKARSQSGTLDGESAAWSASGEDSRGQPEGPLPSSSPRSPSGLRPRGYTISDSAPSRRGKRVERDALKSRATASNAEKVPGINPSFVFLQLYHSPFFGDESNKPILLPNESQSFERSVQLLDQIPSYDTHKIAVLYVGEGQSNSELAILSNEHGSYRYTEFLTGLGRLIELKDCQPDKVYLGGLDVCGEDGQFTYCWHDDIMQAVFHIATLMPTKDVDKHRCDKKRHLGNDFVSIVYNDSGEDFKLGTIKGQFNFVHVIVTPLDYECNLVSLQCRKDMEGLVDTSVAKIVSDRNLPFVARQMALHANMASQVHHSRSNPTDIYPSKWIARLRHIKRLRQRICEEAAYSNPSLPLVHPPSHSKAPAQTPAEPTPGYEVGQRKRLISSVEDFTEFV
UniProt P18887, sequence (P18887 whole entry, looked up): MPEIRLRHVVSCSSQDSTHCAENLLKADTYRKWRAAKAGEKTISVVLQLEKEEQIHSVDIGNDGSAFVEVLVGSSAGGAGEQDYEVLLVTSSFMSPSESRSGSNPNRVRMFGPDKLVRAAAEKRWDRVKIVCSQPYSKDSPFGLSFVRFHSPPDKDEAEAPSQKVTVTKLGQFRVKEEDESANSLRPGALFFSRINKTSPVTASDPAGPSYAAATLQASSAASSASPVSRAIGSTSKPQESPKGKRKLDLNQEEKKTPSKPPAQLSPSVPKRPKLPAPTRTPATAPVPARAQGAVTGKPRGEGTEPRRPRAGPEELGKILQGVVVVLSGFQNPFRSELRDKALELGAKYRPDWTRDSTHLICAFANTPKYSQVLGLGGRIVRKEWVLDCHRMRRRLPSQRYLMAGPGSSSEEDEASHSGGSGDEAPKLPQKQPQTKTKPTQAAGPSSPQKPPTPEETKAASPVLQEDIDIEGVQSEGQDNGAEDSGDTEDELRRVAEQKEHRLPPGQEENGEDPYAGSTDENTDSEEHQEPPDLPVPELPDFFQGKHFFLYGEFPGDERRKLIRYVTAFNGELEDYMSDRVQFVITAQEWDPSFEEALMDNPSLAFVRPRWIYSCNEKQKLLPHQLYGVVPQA
UniProt O00124, sequence (O00124 whole entry, looked up): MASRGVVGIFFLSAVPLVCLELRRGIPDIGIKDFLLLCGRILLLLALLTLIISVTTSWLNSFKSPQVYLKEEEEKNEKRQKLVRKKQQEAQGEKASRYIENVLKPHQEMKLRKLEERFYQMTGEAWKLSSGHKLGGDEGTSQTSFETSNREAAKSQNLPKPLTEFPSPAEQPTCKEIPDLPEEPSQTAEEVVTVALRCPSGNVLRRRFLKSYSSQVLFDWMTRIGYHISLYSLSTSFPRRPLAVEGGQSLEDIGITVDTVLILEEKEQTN
UniProt Q86UV5, sequence (Q86UV5 whole entry, looked up): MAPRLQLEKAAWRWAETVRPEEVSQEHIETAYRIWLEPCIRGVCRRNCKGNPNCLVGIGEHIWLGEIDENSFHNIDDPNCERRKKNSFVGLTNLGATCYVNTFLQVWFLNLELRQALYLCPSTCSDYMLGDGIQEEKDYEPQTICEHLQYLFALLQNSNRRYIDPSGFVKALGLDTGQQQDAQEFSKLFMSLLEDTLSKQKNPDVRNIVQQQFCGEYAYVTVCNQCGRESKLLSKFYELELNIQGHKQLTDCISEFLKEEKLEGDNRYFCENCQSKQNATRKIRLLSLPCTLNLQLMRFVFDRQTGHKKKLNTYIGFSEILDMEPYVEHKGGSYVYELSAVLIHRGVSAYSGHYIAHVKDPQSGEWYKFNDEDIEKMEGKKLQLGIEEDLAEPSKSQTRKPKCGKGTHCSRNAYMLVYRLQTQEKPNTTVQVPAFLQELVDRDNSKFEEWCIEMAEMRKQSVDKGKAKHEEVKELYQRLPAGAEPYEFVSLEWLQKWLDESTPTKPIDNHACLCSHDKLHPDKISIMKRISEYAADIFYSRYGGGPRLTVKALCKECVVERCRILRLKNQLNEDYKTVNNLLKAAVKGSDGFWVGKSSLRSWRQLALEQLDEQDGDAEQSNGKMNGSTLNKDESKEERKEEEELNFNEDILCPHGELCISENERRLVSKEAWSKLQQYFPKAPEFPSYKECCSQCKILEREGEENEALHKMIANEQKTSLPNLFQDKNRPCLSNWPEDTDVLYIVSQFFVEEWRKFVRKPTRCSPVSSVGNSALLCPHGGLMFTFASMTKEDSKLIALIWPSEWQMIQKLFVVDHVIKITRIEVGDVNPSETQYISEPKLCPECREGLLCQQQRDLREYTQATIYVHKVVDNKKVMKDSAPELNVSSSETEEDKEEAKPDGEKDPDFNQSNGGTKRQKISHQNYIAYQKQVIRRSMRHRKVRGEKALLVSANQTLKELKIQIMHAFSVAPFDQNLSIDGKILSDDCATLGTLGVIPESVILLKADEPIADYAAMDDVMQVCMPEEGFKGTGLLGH
UniProt Q8NE00, sequence (Q8NE00 whole entry, looked up): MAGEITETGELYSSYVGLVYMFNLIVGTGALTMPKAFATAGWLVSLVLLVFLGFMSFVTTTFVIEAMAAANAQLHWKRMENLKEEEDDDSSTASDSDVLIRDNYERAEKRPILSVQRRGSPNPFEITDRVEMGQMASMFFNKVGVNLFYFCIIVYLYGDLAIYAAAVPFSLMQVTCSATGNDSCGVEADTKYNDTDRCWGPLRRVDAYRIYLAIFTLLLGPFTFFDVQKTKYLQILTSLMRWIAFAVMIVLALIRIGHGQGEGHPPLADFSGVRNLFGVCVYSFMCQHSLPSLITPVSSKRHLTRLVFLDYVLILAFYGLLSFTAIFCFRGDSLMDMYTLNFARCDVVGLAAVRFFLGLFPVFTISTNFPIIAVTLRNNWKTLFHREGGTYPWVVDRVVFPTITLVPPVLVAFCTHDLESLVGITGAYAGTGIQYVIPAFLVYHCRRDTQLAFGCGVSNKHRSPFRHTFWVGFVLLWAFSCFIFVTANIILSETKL

Target	log2 fold change [1]	log2 fold change [2]	log2 fold change [3]	log2 fold change [4]	log2 fold change [5]	log2 fold change [6]	log2 fold change [7]	log2 fold change [8]	log2 fold change [9]	log2 fold change [10]	log2 fold change [11]	log2 fold change [12]	log2 fold change [13]	log2 fold change [14]	log2 fold change [15]	log2 fold change [16]	log2 fold change [17]	log2 fold change [18]	log2 fold change [19]	log2 fold change [20]
TXNRD1 isoform 7 (UniProt Q16881)	-0.124	0.001	-0.052	-0.051	-0.083	-0.214	0.065	0.21	-0.171	-0.227	0.171									
TTC33 (UniProt Q6PID6)	0.049	0.181	0.043	-0.03	-0.1	-0.133	-0.123	-0.072	-0.038	-0.08	0.003	-0.084	-0.069	0.113	-0.158	-0.197	0.151			
TMEM104 (UniProt Q8NE00)		0.172	0.009	0.035				0.068	-0.063	0.143	-0.051	0.066	0.095	-0.089	0.08	0.232	0.097	0.019	-0.003	-0.013
WARS1 (UniProt G3V5U1)	-0.569				-0.609		-0.218		-0.608	-0.761	-0.083			-0.161		-0.142	0.297			
USP48 (UniProt Q86UV5)	0.045				-0.077		0.164		-0.024		0.076			0.117		-0.242	0.185	-0.294	-0.495	-0.016
TRIQK (UniProt Q629K1)	-0.059		0.007		0.013		-0.083			-0.235		-0.007	-0.03	-0.002		-0.044	0			
UTP20 (UniProt O75691)				0.089						0.009										
U2AF1L5 (UniProt P0DN76)	0.047		-0.017			-0.295			-0.28		-0.146			0.173	0.047	0.07	-0.024	0.025	-0.669	-0.108
TMEM128 (UniProt Q5BJH2)	-0.065		-0.01	0.066	-0.059	-0.092	-0.036		-0.131	-0.037	-0.07	0.061	-0.021		-0.167			-0.008	0.003	-0.031
XRCC1 (UniProt P18887)		0.019	0		-0.011		0.064	0.228		-0.211		0.123	0.063		-0.183					
UCHL5 isoform 3 (UniProt Q9Y5K5)	0.151			-0.085	0.037	0.05	0.098		0.113	-0.054	-0.028	-0.052	-0.064	0.049	0.156	-0.277	-0.002	-0.104	0.076	-0.08
UFM1 (UniProt P61960)	0.045		-0.012	-0.061	0.045	-0.056	0.004		0.056	-0.083	0.015	0.008	0.007	0.087	-0.135	-0.073	-0.033	-0.011	0.025	0.026
TVP23C (UniProt Q96ET8)		0.033	0.056	0.041		-0.003		0.045	-0.297		0.081	-0.116		0.04	-0.021	-0.023	0.132			
WARS1 (UniProt G3V277)	-0.008	-0.116			0.029	-0.302	0.025	-0.047						0	-0.52	-0.131	0.001	-0.065	0.039	-0.034
TOM1 (UniProt O60784)	-0.288	-0.105			0.044		0.062	0.048		-0.077				-0.222		-0.176	0.017			
ULBP1 (UniProt Q9BZM6)			0.083	-0.097	-0.045	-0.039	0.099			-0.188		0.068	-0.11	0.004	0.026	-0.227	0.013			
TTC26	-0.04					0.006							0.04							
TTI2 (UniProt Q6NXR4)	0.06		-0.005	-0.059	0.024	-0.074	-0.004		-0.035	0.059	-0.023	-0.017	-0.007	-0.063	-0.038	0.016	-0.047	-0.028	-0.068	0.077
UBXN8 (UniProt O00124)	-0.112	-0.086	-0.056	0.048	-0.139	-0.344	0.046	-0.055	0.037	-0.05	-0.143	0.017	-0.439		-0.103					
WDR75 (UniProt Q8IWA0)	0.019		0.085	-0.021		-0.125				0.17		-0.252	-0.045	-0.329	-0.004	0.173	0.086	-0.214	0.041	0.109
TSC2 (UniProt P49815)	-0.024	0.109		0.019	-0.038		-0.061	0.125	0.273	0.105	-0.594 (active)	0.066	0.047	-0.048	-0.074	0.214	0.107			
UBE3B (UniProt Q7Z3V4)	-0.134		-0.028	-0.112	0.034		-0.046			-0.037		-0.062	0.103		-0.043			0.072	0.03	0.116
